Laboratory results as given in PubChem BioAssay AID1628 (Sanford-Burnham Center for Chemical Genomics, 2009).
The whole screen tested about 190,000 compounds, of which about 930 (0.49%) were called active. Some of the results follow. Results with a measured potency or affinity are listed apart. Unmarked numbers belong to inactive results.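 How the source made its calls: active means z-score of insulin promoter reporter brightness in nuclei below -3 at 5 µM, with at least 500 cells counted; inconclusive means wells with under 500 cells, flagged as toxic or sparse; inactive means the rest.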

test: decrease of insulin promoter-GFP reporter – imaging, high-content screening, mouse beta cells (AID 1628); conditions: MIN6 insulin promoter GFP reporter, at 5 µM, hits give low values

SMILES | z-score
c1ccc(Cn2nnnc2C(c2ccccc2)N2CCN(c3nc4ccccc4s3)CC2)cc1 (configuration not stated) | -3.45 (active)
C=CCn1c(/N=C/c2ccc3c(c2)OCO3)nc2ccccc21 | 0.8
CCCN(CCC)c1ccc(/C=C/c2ccc3cc(OCC)ccc3n2)cc1 | 5.3
CCCCn1nnnc1SCC(=O)Nc1cccc(C)n1 | -4.7 (active)
COc1ccc2c(c1)sc1nc(-c3ccccc3)cn12 | -7.22 (active)
O=C(CC12CC3CC(CC(C3)C1)C2)NCC(=O)N1CCc2ccccc2C1 | 3.34
Cc1cc(C)c2[nH]c(=O)c(CN(Cc3ccc4c(c3)OCO4)Cc3nnnn3C3CCCC3)cc2c1 | -3.04 (active)
Cc1sc2ncnc(Sc3ccccc3C(=O)Nc3ccc(Br)cc3)c2c1C | -5.49 (active)
OC(COc1ccc2c(c1)CCC2)Cn1cnc2ccccc21 (configuration not stated) | -4.14 (active)
CCC(c1nnnn1CCc1ccccc1)N(Cc1ccco1)Cc1cc2cccc(C)c2[nH]c1=O (configuration not stated) | -3.08 (active)
COc1ccc(NC(=O)/C(C#N)=C\c2ccc(N3CCOCC3)o2)cc1 | 3.17
CC(=O)c1c(C)[nH]c(-c2ccccc2)nc1=S | 5.61
NC(=O)c1c[nH]c2ccccc12 | -0.45
Cc1nc2ccccc2n1CC(=O)NCc1ccccc1 | -3.91 (active)
O=C1Nc2ccc(NS(=O)(=O)c3cccs3)c3cccc1c23 | 1.61
Cc1ccc(N2CCN(C3=NC(=O)/C(=C\c4cccs4)S3)CC2)cc1 | -4.27 (active)
Cc1cccc(NC(=O)COc2cccc3c2CCN(Cc2ccccc2)C3=O)c1C | -3.66 (active)
c1ccc(-c2cnn3c(-c4ccccc4)c(-c4ccccc4)nc3n2)cc1 | 17
COC(=O)c1ccnc(SCC(=O)c2ccccc2)c1 | -3.59 (active)
Cc1c(-c2cc(C(=O)O)on2)cnn1C | 1.94
Cc1[nH]c2ccccc2c1/C=N/Nc1ccc([N+](=O)[O-])cc1 | 13.9
Cc1cccc(NC(=O)/C=C/c2ccc([N+](=O)[O-])s2)c1 | 9.92
COc1ccc(C(c2nnnn2Cc2ccccc2)N2CCN(c3nc4ccccc4s3)CC2)cc1 (configuration not stated) | -5.01 (active)

SMILES | z-score
COc1ccccc1-c1c(C)c(C)nc(N)c1C#N | -0.95
CO/N=C/c1ccc(N2CCN(C(=O)c3ccc(F)cc3)CC2)c([N+](=O)[O-])c1 | -5.66 (active)
C[C@@H](C(=O)Nc1ccc2ccccc2c1)[C@H]1C[C@]1(C)[C@H](NC(=O)c1cnccn1)c1ccccc1 | -4.74 (active)
Cc1ccc(C2CC(=O)NC(SCc3ccccc3)=C2C#N)o1 (configuration not stated) | 3.43
O=C(NCCCCc1ccccc1)c1ccc(Br)o1 | 1.07
COc1ccc2c(c1OC)C(=O)OC2 | 0.33
O=C(CN1CCOCC1)Nc1nc(-c2ccc3c(c2)CCN3S(=O)(=O)c2ccccc2)cs1 | -3.24 (active)
COc1ccc(OC)c(/C(O)=C/C(=O)C(=O)Nc2cc(C)cc(C)c2)c1 | -5.01 (active)
O=C(/C=C/c1ccccc1)NCC(=O)N/N=C/c1ccccc1[N+](=O)[O-] | 3.03
CCOc1ccccc1N=C1NC(=O)CS1 | -6.97 (active)
O=S(=O)([O-])CCC[n+]1c(/C=C\Nc2ccccc2)oc2ccc(-c3ccccc3)cc21 | 3.19
CCOC(=O)c1ccc(CSc2nnc(-c3ccncc3)n2N)cc1 | 3.8
COc1ccc(C2C=C(c3cccs3)Nc3nc(CCCO)nn32)cc1 (configuration not stated) | 5.85
COC(=O)c1c(NC(=O)c2ccc(C)c(S(=O)(=O)Nc3ccccc3C)c2)sc2c1CCCC2 | -3.01 (active)
CC(C)/C=C1\CC/C(=C\c2ccc(N(C)C)cc2)C1=O | 3.08
Cc1ccccc1SCc1noc(C(=O)NC(C)C)c1C(=O)O | 3.02
COCCN(C(=S)Nc1ccc(C)cc1C)C(C)c1cccs1 (configuration not stated) | 1.14
O=C(O)CCCCCN1C(=O)/C(=C\c2ccc(-c3ccc(Cl)cc3)o2)SC1=S | 4.23
COc1ccc(N(CCN2C(=O)c3ccccc3C2=O)C(=O)c2cccc([N+](=O)[O-])c2)cc1 | 3.09
CN1c2ccccc2N(C)C1c1c(O)ccc2ccccc12 | 1
CCCCn1c(=O)[nH]c2nc3cc(N)ccc3nc2c1=O | 4.83
CC(C)(C)NC(=O)NC(=O)CN1CCCc2ccccc21 | 2.02
CC(=O)N1CCOCCOCCN(C(C)=O)CCOCC1 | 2.13

SMILES | z-score
COc1nc(OC)nc(N2CCC(C(=O)NCc3cccs3)CC2)n1 | 3.48
CCN(C(=S)NCCOC)c1cccc2ccccc12 | -3.13 (active)
COc1cccc(C2C3CN(C)CC=C3C(C#N)=C(N)C2(C#N)C#N)c1OC (configuration not stated) | 13.7
CCCCN(C)C(=S)Nc1ccsc1C(=O)OC | 2.3
N#C/C(=C/c1ccc(-c2cc(C(=O)O)cc(C(=O)O)c2)o1)c1nc2ccccc2s1 | 3.02
COc1cc(OC)cc(C(=O)Nc2cccc(C(C)=O)c2)c1 | 3.53
CCn1c(COc2ccc(=O)n(-c3ccccc3)n2)nnc1SCc1ccccc1C | -4.23 (active)
COc1cc2cccc(OC)c(=O)c2c(OC)c1OC | 0.56
CN(C)/C=N/c1sc2c(c1C#N)CCC2 | -0.51
Cc1ccc(C(=O)NCCn2c(N)c(C#N)c3nc4ccccc4nc32)cc1 | 4.08
O=C1C=C(c2ccccc2)C[C@H](c2cccs2)[C@H]1n1nnc([N+](=O)[O-])n1 | -3.36 (active)
Cn1c(=O)c(Nc2ccc(Cl)cc2)c2c3c(cccc31)C(=O)c1ccccc1-2 | 15.1
COc1cc2c(cc1OC)-c1nncn1C(C)(C)C2 | 3.76
COc1ccc(NC(=O)CSc2nnc(-c3cccs3)n2C)cc1OC | 3.55
Cc1cccc2c(C(=O)N3CCN(C(=O)c4ccco4)CC3)cc(-c3cccc(Br)c3)nc12 | -4.53 (active)
CCOc1cc(C)c(S(=O)(=O)Nc2ccc3cn[nH]c3c2)cc1C | 4.24
COc1cccc(/C=N/NC(=O)CCn2cnc3ccccc32)c1 | 3.74
COc1ccc(OCCn2cc(/C(N)=N/O)c3ccccc32)cc1 | 3.09
CN(c1ccccc1)c1ccc(/C=c2\s/c(=C(/C#N)C(=O)C(C)(C)C)n(Cc3ccco3)c2=O)cc1 | 12.8
COc1ccc(OC)c(C2=NOC(C(=O)NCC3CCCO3)C2)c1 (configuration not stated) | 3.67
Cc1nn(-c2ccccc2)c(C)c1NC(=O)CCl | 3.88
CCc1c(C)nc2ncnn2c1N1CCC(C(=O)NCc2cccc(OC)c2)CC1 | -5.78 (active)
Cc1ccc(-c2cc(C(F)(F)F)n3nc(C(=O)NCCCn4ccnc4)cc3n2)cc1C | -5.59 (active)

SMILES | z-score
COc1cc2c(cc1OC)C(C)=NCC2 | 0.45
Cc1nc2c(oc3ccccc32)c(=O)o1 | 4.23
COc1ccc(CCNc2oc(COc3ccccc3Cl)nc2C#N)cc1OC | -3.1 (active)
COc1ccc(N=c2oc3c(OC)cccc3cc2C(=O)NCc2ccco2)c(OC)c1 | -3.31 (active)
CCOc1ccc2nc(C)cc(Nc3cccc([N+](=O)[O-])c3)c2c1 | -3.35 (active)
Cc1ccc(CNc2ccc3c(c2)OCO3)cc1 | 5.54
S=c1[nH]nc(-c2ccccc2)n1CC1CCCO1 (configuration not stated) | 3.06
O=c1oc2c3c4c(cc2c(C(F)(F)F)c1CCN1CCOCC1)CCCN4CCC3 | 7.75
C/C(=N\NC(=O)c1cc(-c2cccs2)nc2ccccc12)c1ccccn1 | -6.25 (active)
NC1=NC[C@@H](Cc2ccc(O)cc2)N1CCCCC1CCCCC1 | -1.05
O=S(=O)(c1ccc(Br)cc1)N1CCN(c2cc(-c3ccccc3)nc3ncnn23)CC1 | -6.61 (active)
O=C(NCc1cccnc1)c1cnn2ccccc12 | -7.96 (active)
CCc1c(C(=O)Nc2ccncc2)csc1C | -4.62 (active)
CCN(CC)c1ccc(NC(=O)C2CC3CCC2C3)cc1 (configuration not stated) | -2.14
CCc1cccc2cc3c(N)c(C(=O)Nc4ccc(S(=O)(=O)N5CCCC5)cc4)sc3nc12 | 8.59
Cn1c(=O)c(NCCO)c2c3c(cccc31)C(=O)c1ccccc1-2 | 13.6
O=C1C2C3C=CC(C3)C2C(=O)N1CCC(=O)N1CCc2ccccc21 (configuration not stated) | 0.52
CCCCCCc1cc2cc(C(=O)Nc3ccc(OC)cc3)c(=O)oc2cc1O | -4.12 (active)
CCN1CCN(c2ncc3c(n2)CC(c2cc(OC)c(OC)c(OC)c2)CC3=O)CC1 (configuration not stated) | -3.96 (active)
Cc1cc(C)c2nc(NNC(=O)c3ccc(S(=O)(=O)N4CCc5ccccc5C4)cc3)sc2c1 | -5.92 (active)
COC(=O)c1cc(NC(=O)c2ccccc2)c(=O)oc1/C=C/Nc1ccc(Oc2ccccc2)cc1 | 10.8
CSC1=NC(C)(C)CC2(C)Nc3ccccc3N12 (configuration not stated) | -3.03 (active)
CCOC(=O)CSc1nc2cc3c(cc2cc1CC)OCCO3 | 0.81
